Inconclusive results are not listed. Calls of active or inactive are those of the source. Calls follow the shape of the dose curve; as a rule, active = well fitted curve in the direction sought with a large enough effect; inconclusive = small, poorly fitted or top-dose-only effect, or effect the other way, or another doubt; inactive = no such curve, though single readings can be large or run the other way.

This test can be described thus: Confirmatory Assay to Find Inhibitors of T. brucei phosphofructokinase: Cytotoxictity in KB-3-1. The conditions noted are these: KB-3-1 human cells cytotoxicity counter-screen; series mostly up to 46.1 µM. The text has this:
Various species of the protozoan family Trypanosomatidae are responsible for a range of serious human diseases in tropical and subtropical areas of the world. […] Many of the disorders caused by trypanosomatids are fatal if left untreated, but most currently used drugs are inefficient and toxic.
Oxidative metabolism involving the mitochondrial tricarboxylic acid cycle and oxidative phosphorylation are repressed in these parasites, and recent RNA interference (RNAi) experiments have shown that even partial depletion of certain individual glycolytic enzymes can lead to the death of cultured parasites. One such glycolytic enzyme, phosphofructokinase (PFK), catalyzes the formation of fructose-1,6-bisphosphate (F1,6BP) and ADP from fructose-6-phosphate (F6P) and ATP, and in many metabolic circumstances makes an important contribution to the control of flux through the glycolytic pathway. As a specific glycolytic target, PFK is particularly attractive as it catalyzes the first irreversible step in glycolysis, and structural and kinetic studies have shown very substantial and essential differences from corresponding host enzymes, allowing for the discovery of parasite-selective inhibitors.
Confirmed qHTS active compounds were tested for toxicity against the KB-3-1 human cervical carcinoma cell lines. This line havs historically been used as representative human cells in in vitro Trypanosoma assays, and so provide a relevant surrogate for human cells in testing Tb PFK inhibitor toxicity.
NIH Chemical Genomics Center [NCGC]
NIH Molecular Libraries Probe Centers Network [MLPCN]
Assay Submitter (PI): Malcom Walkinshaw, University of Edinburg
KB-3-1 cells were dispensed into white solid 1536-microwell plates in 5 uL media (high glucose DMEM, 10% FBS) with a Thermo Multidrop. The plates were incubated at 37 degrees Celsius for 2 hours, and subsequently treated with compounds using the Kalypsys pin tool, delivering 23 nL of test compounds to each well. The plates were then incubated for an additional 72 hours at 37 degrees Celsius. Cytotoxicity was assessed by adding 2.5 uL of Cell-Titer Glo (Promega, Madison, WI) via Multidrop, incubating at room temperature for 10 min and reading luminescence on the Perkin Elmer ViewLux using a 1 second exposure and 1x binning. DMSO-treated cells were included as negative control, while media-only wells were used as a positive control equivalent to 100% cell toxicity for the sake of data normalization.
For orientation: The purpose of a counterscreen is to sort out artefacts and off-target activity.
Take `Cc1cc(NS(=O)(=O)C2CCN(C(=O)Cc3ccc(Cl)c(Cl)c3)CC2)no1`: the compound was called inactive.

Regarding `Cc1cc(NC(=O)c2ccc(NC(=O)Cc3ccc(Cl)c(Cl)c3)cc2)no1`, the compound was called inactive.

Regarding `O=C(Cc1ccc(Cl)c(Cl)c1)Nc1ccc(S(=O)(=O)Nc2ccc(C(=O)O)cc2)cc1`, the call was inactive.

For the compound `Cc1cc(NS(=O)(=O)c2ccc(NC(=O)CCc3ccc(Cl)c(Cl)c3)cc2)no1`, the result was inactive.

`Cc1cc(N[S+](=O)([O-])c2ccc3cc(NC(=O)Cc4ccc(Cl)c(Cl)c4)ccc3c2)no1`: the call was inactive.

For the compound `O=C(Cc1ccc(Cl)c(Cl)c1)Nc1ccc(S(=O)(=O)Nc2ccon2)cc1`, the result was inactive.

On to `Cc1cc(NS(=O)(=O)c2ccc(N(C)C(=O)Cc3ccc(Cl)c(Cl)c3)cc2)no1`, for which the outcome was inactive.

Turning to `Cc1cc(NS(=O)(=O)c2ccc(C(=O)NCc3ccc(Cl)c(Cl)c3)cc2)no1`, the call was inactive.

Regarding `Cc1cc(NS(=O)(=O)c2ccc(NC(=O)Cc3cccc(Cl)c3)cc2)no1`, the compound was classed as inactive.

With `Cc1cc(NS(=O)(=O)c2ccc(NC(=O)Cc3ccc(Cl)cc3Cl)cc2)no1`, the result was inactive.

Consider `Cc1cc(NS(=O)(=O)c2ccc(NS(=O)(=O)Cc3ccc(Cl)c(Cl)c3)cc2)no1`, for which the call was inactive.

On to `Cc1cc(NS(=O)(=O)c2ccc(NCCc3ccc(Cl)c(Cl)c3)cc2)no1`, for which the call was inactive.

As for `Cc1cc(NS(=O)(=O)c2ccc(NC(=O)c3ccc(Cl)c(Cl)c3)cc2)no1`, the compound was classed as inactive.

With `Cc1cc(NS(=O)(=O)CCNC(=O)Cc2ccc(Cl)c(Cl)c2)no1`, the result was inactive.

Regarding `COc1ccc(CC(=O)Nc2ccc(S(=O)(=O)Nc3cc(C)on3)cc2)cc1OC`, the compound was called inactive.

As to `Cc1cc(NS(=O)(=O)Cc2ccc(NC(=O)Cc3ccc(Cl)c(Cl)c3)cc2)no1`, the compound was classed as inactive.

`O=C(Cc1ccc(Cl)c(Cl)c1)Nc1ccc(S(=O)(=O)O)cc1`: the compound was called inactive.

Turning to `Cc1cc(NS(=O)(=O)c2ccc(NC(=O)Cc3ccc(Cl)cc3)cc2)no1`, the outcome was inactive.

Consider `Cc1cc(NS(=O)(=O)c2cccc(NC(=O)Cc3ccc(Cl)c(Cl)c3)c2)no1`, for which the call was inactive.

With `Cc1cc(NS(=O)(=O)c2ccc(NC(=O)Cc3ccc(C)c(F)c3)cc2)no1`, the result was inactive.

For `Cc1cc(NS(=O)(=O)c2ccc(NC(=O)Cc3ccc(C)c(C)c3)cc2)no1`, the compound was classed as inactive.

For `Cc1cc(NS(=O)(=O)c2ccc(NC(=O)Cc3ccc4ccccc4c3)cc2)no1`, the call was inactive.

As for `O=C(Cc1ccc(Cl)c(Cl)c1)Nc1ccc(S(=O)(=O)Nc2cccc(C(=O)O)c2)cc1`, the result was inactive.

Consider `Cc1cc(NS(=O)(=O)c2ccc(NC(=O)Cc3ccc(Cl)c(Cl)c3)cc2)n(C)n1`, for which the outcome was inactive.

With `O=C(Cc1ccc(Cl)c(Cl)c1)Nc1ccc(S(=O)(=O)Nc2cncnc2)cc1`, the result was inactive.

As for `Cc1cc(NS(=O)(=O)c2ccc(NC(=O)Cc3ccc(Cl)c(F)c3)cc2)no1`, the call was inactive.

Take `Cc1cc(NS(=O)(=O)c2ccc(NC(=O)C(C)(C)c3ccc(Cl)c(Cl)c3)cc2)no1`: the compound was called inactive.

Consider `COc1ccc(CC(=O)Nc2ccc(S(=O)(=O)Nc3cc(C)on3)cc2)cc1C`, for which the compound was called inactive.
